For nine compounds, growth results are on record in PubChem BioAssay (NCI).

The structures appear in SMILES notation. Compounds without any hit were thinned out: in the full panel of roughly 83,000, 20% have a hit.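 A percent growth of 40 corresponds to 60% growth inhibition; 0 means no net growth; -100 means all cells died. Active threshold: below 10.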 Values without a mark were called inactive. Activity calls are given as the source filed them.

Among the test systems are NCI-H23 lung; NCI-H226 lung; NCI-H322M lung; HOP-62 NSCLC; NCI-H460 lung; HOP-92 NSCLC; NCI-H522 lung; A549/ATCC NSCLC; 786-0 renal; COLO 205 colon; DU-145 prostate; K-562 leukemia; MDA-MB-231 breast; RXF 393 renal; SF-268 CNS; SF-539 CNS; UACC-257 melanoma; M14 melanoma; MALME-3M melanoma; SF-295 CNS.
Holding throughout (test): NCI-60 one-dose screen, 48 h (100 = growth as untreated, 0 = no growth, -100 = all killed)
What all share (conditions): 10 µM unless noted

Consider `CCCCCCCCCCCCSC(=N)N`, for which the growth with NCI-H23 lung was 87.4%; in the assay on NCI-H226 lung it was 107%; in the assay with NCI-H322M lung, 68.7%; in the assay on HOP-62 NSCLC it was 58.3%; with NCI-H460 lung it was -28% (active); with HOP-92 NSCLC it was -22.4% (active). Further, the growth in the assay with NCI-H522 lung was 88.5%; in the assay with A549/ATCC NSCLC it was 40.9%; with 786-0 renal it was -37.7% (active); with COLO 205 colon it was -95.1% (active); in the assay on DU-145 prostate, 42.8%; with K-562 leukemia, -40.8% (active). Further, the growth in the assay with MDA-MB-231 breast was -30.1% (active); in the assay with RXF 393 renal it was 21.5%; in the assay on SF-268 CNS it was 67.8%; with SF-539 CNS it was 74.9%; in the assay on UACC-257 melanoma, 14%; in the assay on M14 melanoma, -5.2% (active).

In the case of `O=C1C=Cc2ccccc2/C1=C/c1nc(-c2ccccc2)oc1O`, the growth was 82.1% in the assay with NCI-H23 lung; 73% with NCI-H226 lung; 90.6% in the assay on NCI-H322M lung; 88.1% in the assay on HOP-62 NSCLC; 98.5% in the assay on NCI-H460 lung; 103% in the assay with HOP-92 NSCLC. The growth in the assay on NCI-H522 lung is 90.3%; with A549/ATCC NSCLC it was 107%; in the assay on 786-0 renal it was 107%; in the assay on COLO 205 colon, 87.5%; in the assay with K-562 leukemia, 96.8%; with MALME-3M melanoma it was 74.4%. For the same compound, the growth in the assay on MDA-MB-231 breast was 73.6%; in the assay with RXF 393 renal, 101%; in the assay with SF-268 CNS, 84.8%; with SF-295 CNS, 101%; with SF-539 CNS, 87.7%; with UACC-257 melanoma, 105%. Also, the growth in the assay on M14 melanoma is 93.5%.

Take `NNc1ccc(Cl)cc1Cl`: the growth was 82.7% with NCI-H23 lung; 86.3% in the assay on NCI-H226 lung; 77.3% in the assay on NCI-H322M lung; 64.9% with HOP-62 NSCLC; 97.5% in the assay on NCI-H460 lung; 55.2% in the assay with HOP-92 NSCLC. Also, the growth in the assay on NCI-H522 lung is 53.6%; in the assay on A549/ATCC NSCLC, 82.9%; in the assay on 786-0 renal, 86.5%; in the assay on COLO 205 colon, 91.5%; in the assay with DU-145 prostate, 108%; in the assay with K-562 leukemia it was 13.4%. For the same compound, the growth in the assay with MALME-3M melanoma was 104%; in the assay on RXF 393 renal it was 102%; with SF-268 CNS, 71.7%; in the assay with SF-295 CNS, 76.6%; in the assay on SF-539 CNS it was 94.5%; in the assay on M14 melanoma it was 67.6%.

`Cc1cc2nc(CC(=O)c3ccncc3)c(=O)[nH]c2cc1C`: the growth is 94.2% in the assay on NCI-H23 lung; 87.4% in the assay with NCI-H226 lung; 95.9% with NCI-H322M lung; 95% in the assay with HOP-62 NSCLC; 95.2% in the assay on NCI-H460 lung; 92.8% in the assay on HOP-92 NSCLC. Further, the growth in the assay on NCI-H522 lung was 87.6%; with A549/ATCC NSCLC, 98.5%; in the assay with 786-0 renal, 87.7%; with COLO 205 colon it was 130%; with DU-145 prostate, 100%; with K-562 leukemia it was 91.1%. Also, the growth in the assay with MALME-3M melanoma was 109%; in the assay with RXF 393 renal, 96.4%; with SF-268 CNS, 94.2%; in the assay with SF-295 CNS, 92%; in the assay on SF-539 CNS, 60.8%; in the assay with UACC-257 melanoma, 107%. The growth in the assay on M14 melanoma is 106%.

On to `N#C/C(=N\Nc1ccc(Cl)cc1)C(=O)C1CC1`, for which the growth with NCI-H23 lung is 42.4%; with NCI-H226 lung, 69.9%; with NCI-H322M lung, 82.1%; in the assay with HOP-62 NSCLC, 41.9%; in the assay with NCI-H460 lung, 44.9%; in the assay on HOP-92 NSCLC, 20%. The growth in the assay with NCI-H522 lung was 35.5%; in the assay on A549/ATCC NSCLC it was 40.9%; in the assay on 786-0 renal, 39.6%; in the assay with COLO 205 colon it was 60.4%; in the assay with DU-145 prostate, 74.4%; in the assay on K-562 leukemia, 63.2%. Also, the growth was 31.1% in the assay on MALME-3M melanoma; 84.9% with RXF 393 renal; 40.9% in the assay with SF-295 CNS; 59.7% in the assay on SF-539 CNS; 3.99% (active) with UACC-257 melanoma; 52.2% with M14 melanoma.

For the compound `CCCCCCCCCCCCCCCCSC(=NCC)NCC`, the growth in the assay on NCI-H23 lung was 39.4%; in the assay on NCI-H226 lung it was 85.7%; in the assay on NCI-H322M lung, 17.4%; in the assay on HOP-62 NSCLC, 25.9%; in the assay with NCI-H460 lung, -83.9% (active); in the assay with HOP-92 NSCLC, -21.3% (active). The growth is 23.5% in the assay with NCI-H522 lung; -19.9% (active) with A549/ATCC NSCLC; 11.1% in the assay on 786-0 renal; -98.7% (active) with COLO 205 colon; 36% in the assay with DU-145 prostate; -59.8% (active) with K-562 leukemia. Also, the growth in the assay with MDA-MB-231 breast is -18.4% (active); in the assay on RXF 393 renal, 6.55% (active); in the assay on SF-268 CNS, 39.5%; in the assay with SF-539 CNS, 32.8%; in the assay with UACC-257 melanoma it was -12.4% (active); in the assay with M14 melanoma it was -49.8% (active).

Regarding `CC(=O)Nc1ccc(C(=O)CCl)cc1`, the growth in the assay on NCI-H23 lung is 86.4%; in the assay with NCI-H226 lung it was 92.6%; in the assay on NCI-H322M lung, 95.5%; in the assay with HOP-62 NSCLC, 94%; in the assay on NCI-H460 lung, 80.9%; in the assay on HOP-92 NSCLC, 62%. Further, the growth was -65.4% (active) in the assay on NCI-H522 lung; 98.7% with A549/ATCC NSCLC; 16.9% with 786-0 renal; 3.3% (active) in the assay with COLO 205 colon; 66% with DU-145 prostate; 1.75% (active) with K-562 leukemia. Besides, the growth is -53.9% (active) in the assay on MALME-3M melanoma; 83.2% in the assay on RXF 393 renal; 81.2% in the assay with SF-268 CNS; 102% in the assay on SF-295 CNS; 56.1% in the assay on SF-539 CNS; 86% with UACC-257 melanoma.

As for `CCCCN(CCCC)CCCCCCCCCCO`, the growth was 97% in the assay on NCI-H23 lung; 105% in the assay on NCI-H226 lung; 95.1% in the assay with NCI-H322M lung; 104% in the assay with HOP-62 NSCLC; 110% with NCI-H460 lung; 129% in the assay with HOP-92 NSCLC. For the same compound, the growth with NCI-H522 lung was 75.9%; in the assay with A549/ATCC NSCLC it was 115%; in the assay with 786-0 renal, 92.1%; in the assay on COLO 205 colon, 106%; in the assay with DU-145 prostate, 111%; in the assay on K-562 leukemia, 93.9%. In addition, the growth was 120% in the assay on MDA-MB-231 breast; 106% in the assay on RXF 393 renal; 109% with SF-268 CNS; 105% in the assay with SF-539 CNS; 106% in the assay on UACC-257 melanoma; 93% in the assay on M14 melanoma.

With `COc1cc(NC(=O)C2=C(C)NC(C)=C(C(=O)Nc3cc(OC)c(Cl)cc3OC)C2c2cccc([N+](=O)[O-])c2)c(OC)cc1Cl`, the growth in the assay on NCI-H23 lung was 34.6%; with NCI-H226 lung, 45.7%; with NCI-H322M lung, 46.3%; with HOP-62 NSCLC it was 43.2%; in the assay with NCI-H460 lung, 36.8%; with HOP-92 NSCLC, 13.2%. Also, the growth in the assay with NCI-H522 lung was 46.8%; in the assay on A549/ATCC NSCLC, 35.7%; in the assay on 786-0 renal, 39%; in the assay on COLO 205 colon, 50.5%; in the assay on DU-145 prostate, 58.4%; with K-562 leukemia, 33.4%. In addition, the growth in the assay on MALME-3M melanoma was 37.5%; with RXF 393 renal, 36.7%; in the assay with SF-268 CNS it was 39.3%; in the assay on SF-295 CNS, 26.3%; in the assay with SF-539 CNS, 31.8%; in the assay with UACC-257 melanoma, 46.9%. The growth in the assay on M14 melanoma is 20.1%.
